Our source for the binding signal values is publication PMC12136788.

Numbering of substitutions follows the chain as printed. Whole data set: some 5,800 sequences, median “enrichment r” near 0.54, cut for the highest 2% near 16. This is one part of a sample in which the highest values are shown more often than they occur.

B1: chr2:205797254:205797461:+|3pUTR|ENSG00000118257|msi1|FALSE|unique (ssRNA)
RNA: GGGAGUUCUACAGUCCGACGAUCUCACCCUCCCAUGAUGCGCAGUGUUCAGAAAGCUGGUAAGUCCUAGGGAUUUCCAGAAGUAGCCUGCAGAAGAAGGUAAGUUUGAAAGCCACUCCAGGGGUCCUGAUGCUGUCAUGCUCACAACAGAGGAUUGAGCAUCA
B2: ENSG00000107863:be:win_2651|CDS|ENSG00000107863|bound_else_gene|NA|bound_elsewhere_windowed (ssRNA)
RNA: GGGAGUUCUACAGUCCGACGAUCAGGGUCUGGAUGAUUACAGAGAAGAUGCAAAAUUGUCCUUUAAGCACGUAUCUAGUCUGAAGGGAAUCAAGAUCGCAGACAGCCAAAAGUCAUCAGAAGACUCUGGGUCCAGAAAAGAUUCAACAGAGGAUUGAGCAUCA
B3: chr10:74136666:74136778:-|CDS|ENSG00000185009|unk|FALSE|unique (ssRNA)
RNA: GGGAGUUCUACAGUCCGACGAUCUUCAGAGGCUGCAAUUAAGGAUAAUGUGGUCAUAGUAUAUGAACUCUUAGAAGAAAUGUUAGACAAUGGAUUUCCACUGGCUACCGAAUCUAACAUUUUGAAAGAAUUGAUUAAACCACCCAACAGAGGAUUGAGCAUCA
B4: chr1:94529602:94529703:-|3pUTR|ENSG00000117525|msi1|total|mutant (ssRNA)
RNA: GGGAGUUCUACAGUCCGACGAUCUGGAAGGAAAUUGGGUGCAUUUCCCGGACUUUUCUAACAUAUGUCUAUAAUACCGUGUUCCGGUUCUUUUUUUUUUCAGGAAUACAUUUGGAAAUUCAAAACAAUUGGCAAACUUUGUAUCAACAGAGGAUUGAGCAUCA
B5: chr12:64147824:64147925:+|3pUTR|ENSG00000196935|unk|FALSE|unique (ssRNA)
RNA: GGGAGUUCUACAGUCCGACGAUCCAUCUCUGUGGUGUCUUUGUUCCUUUCCUUUCAUUCAUCACUACUUUCUCCUUGACAGCUAGCUUGCAUUAAAUAAUGUGAAACUUUUACCUUUAAAAUAUUUUUUUAUCUCACUUUCAUCAACAGAGGAUUGAGCAUCA
B6: ENSG00000100485:stop:overlap|stop_codon|ENSG00000100485|stop_codon|NA|stop_codon (ssRNA)
RNA: GGGAGUUCUACAGUCCGACGAUCAUAUAUAUACACAUAUAUAUACACACACACACACAUUUUAUGUGUCAGUUUUCAAUAUAUAGUUAACACAAAAGCUCUCAGCUUUUAAUUCAAAUAUAGGGAAUAUUUUUAACUUCACAGCAACAGAGGAUUGAGCAUCA
B7: chr12:49764829:49764866:+|3pUTR|ENSG00000139644|msi1_unk|FALSE|overlapping (ssRNA)
RNA: GGGAGUUCUACAGUCCGACGAUCACUUUUAAAGAAAAUACCUAACAGAUUUUUAAUAUAGUUAUCUCUACCACUUUCUUUUCUAGUUUCUUGAUUUUCAGCUCAGGCUGCAUUCUAACUCAUACUGUGAAGACAAAGGUGUUUCAACAGAGGAUUGAGCAUCA
B8: chr3:125228010:125228111:-|3pUTR|ENSG00000163848|msi1|FALSE|unique (ssRNA)
RNA: GGGAGUUCUACAGUCCGACGAUCAGUUCUCUUCAUAUUUCAUAACUACAUUUCAAUAAUUCUAAACUUUCUACAUUGAUUUUUAGAUACUUAUUUUUCAAGCUUGGUUUCUCAGCUGAUCAGAUGAAUUUAUUCAACUUCAAUCAACAGAGGAUUGAGCAUCA
B9: chr3:125228010:125228111:-|3pUTR|ENSG00000163848|msi1|total|mutant (ssRNA)
RNA: B8 RNA with U83C, A84C
B10: chr5:43295829:43295944:-|CDS|ENSG00000112972|unk|FALSE|unique (ssRNA)
RNA: GGGAGUUCUACAGUCCGACGAUCAAUAUCCUAGCUUUAUUCUAAAGUCAAACUUUAAAAUUUCAUGGCUUAUAUGAAUUUCAUAGUUUCCUUGGACUUCUCUUUCAGAGGGAAAUGAUAAAGAUUUUACCUUGAAUGAUUUUGCAACAGAGGAUUGAGCAUCA
B11: chr11:58422334:58423261:-|CDS|ENSG00000172365|control|control|control (ssRNA)
RNA: GGGAGUUCUACAGUCCGACGAUCACACACUAGUGAGGUGAUUCUGGUUUUUAUGUCAAGCUUUAAUAUCUUUUUUGUUCUUCUAGUUAUCUUUAUCUCCUACUUGUUCAUAUUCAUCACCAUCUUGAAGAUGCAUUCAGCUAACAACAGAGGAUUGAGCAUCA
B12: chr1:93888438:93888539:-|3pUTR|ENSG00000023909|msi1|FALSE|unique (ssRNA)
RNA: GGGAGUUCUACAGUCCGACGAUCAGAUAUUUUUCCUGUCAUUGAUGAGAUAUAUCAGAGUAACUGGAGUAGCUGGGAUUUACUAGUAGUGUAAAUAAAAUUCACUCUUCAAUACAUGAAUGGAAACUUAAAUUUUUUUUUAUGCAACAGAGGAUUGAGCAUCA
B13: chr1:93888438:93888539:-|3pUTR|ENSG00000023909|msi1|total|mutant (ssRNA)
RNA: B12 RNA with U69C, A70C, U83C, A84C, U86C, A87C
B14: chr1:162785649:162785750:+|3pUTR|ENSG00000162733|unk|FALSE|unique (ssRNA)
RNA: GGGAGUUCUACAGUCCGACGAUCUGAAUGUUGUUUUUUUGAAUGAACAUAAGAUAGAAACAAAAACUUCUCAUCCAGUUAACUAGAGUGAAUGUAGGGAGAAUUGUUUUGCUUGUAACAUGGAGAGUUUAUUUUCAAGUGAGGCAACAGAGGAUUGAGCAUCA
B15: chr15:77046258:77046342:-|3pUTR|ENSG00000140391|msi1_unk|FALSE|overlapping (ssRNA)
RNA: GGGAGUUCUACAGUCCGACGAUCAAAAAUAUUUACUGUAGUCCAAUAAGAUAGCAGCUGUACAAAAUGACUAAAAUAGAUUGUAGGAUCAUAUGGCGUAUAUCUUGGUUCAUCUUCAAAAUCAGAGACUGAGCUUUGAAACUACAACAGAGGAUUGAGCAUCA
B16: chr2:128192346:128192447:+|3pUTR|ENSG00000136731|msi1|FALSE|unique (ssRNA)
RNA: GGGAGUUCUACAGUCCGACGAUCAGAAAAUGAUGUUACCACUAAAAUAUUUUCUCCAAGAAGGCAUACUGUAACAGAAAAGAUAGGUAAGAUAUUUUUUUCCCAAGAAGUAAGAAUUGAUUGUGCUGAAUGUUCAAACUCUGGCAACAGAGGAUUGAGCAUCA
B17: chr16:3727831:3727932:-|CDS|ENSG00000005339|unk|FALSE|bound_elsewhere (ssRNA)
RNA: GGGAGUUCUACAGUCCGACGAUCCGUCUCACCCCAGACUGGUUCCCCCCACCCCGGACUCGCAGUCACCAUGGCCAGCUCCAUAGAUCAGGGACACUUGGGGAACCCCGAACAGAGUGCAAUGCUCCCCCAGCUGAACACCCCCAACAGAGGAUUGAGCAUCA
B18: chr16:30193532:30193793:-|CDS|ENSG00000169627|control|control|control (ssRNA)
RNA: GGGAGUUCUACAGUCCGACGAUCGCCUUAGUAAGGGCGGAAGUGAGUUUUCCAGCGGAAGUGGCUCCUGUAAGGCAGCAAGGUAGCGUGGCCGGCGCCCGAGCUGGGGUUGUGUCCCUGCUGGGCUGCCGUUCCAGCUGGACUCAACAGAGGAUUGAGCAUCA
B19: chrX:101412715:101412817:+|CDS|ENSG00000126945|unk|FALSE|unique (ssRNA)
RNA: GGGAGUUCUACAGUCCGACGAUCGGGUAUGGAGGCUAUGAUGACUAUGGUGGCUAUAAUGAUGGAUAUGGCUUUGGGUCUGAUAGAUUUGGAAGAGACCUCAAUUACUGUUUUUCAGGAAUGUCUGAUCAUAGAUACGGAGAUCAACAGAGGAUUGAGCAUCA
B20: chr11:28036422:28036524:-|CDS|ENSG00000121621|unk|FALSE|unique (ssRNA)
RNA: GGGAGUUCUACAGUCCGACGAUCCAGCUCAAUGAUUCUCUUAGCAAAGAACUUCAGCCUAUUGUAUAUACACCAGAAGACUGUAGAAAAGCUUUUCAAAAUCCGUCUACAGUAACCUUAAUGAAACCAUCAUCAUUUACUACACAACAGAGGAUUGAGCAUCA
B21: chr9:83661418:83661519:-|3pUTR|ENSG00000135018|msi1|FALSE|unique (ssRNA)
RNA: GGGAGUUCUACAGUCCGACGAUCUAUAGUUGGGUGACCAGAUUUUGUCCUGCAUCUGUCCAGUUUAUUUGCUUUUUAAACAUUAGCCUAUGGUAGUAAUUUAUGUAGAAUAAAAGCAUUAAAAAGAAGCAAAUCAUUUGCACUCAACAGAGGAUUGAGCAUCA
B22: chr5:132541444:132541810:-|three_prime_utr|ENSG00000113525|control|control|control (ssRNA)
RNA: GGGAGUUCUACAGUCCGACGAUCAAAUUGAUAUACUUUUUUCUUAUUUAACUUAACAUUCUGUAAAAUGUCUGUUAACUUAAUAGUAUUUAUGAAAUGGUUAAGAAUUUGGUAAAUUAGUAUUUAUUUAAUGUUAUGUUGUGUCAACAGAGGAUUGAGCAUCA
B23: chr6:98868534:98874277:-|three_prime_utr|ENSG00000112234|control|control|control (ssRNA)
RNA: GGGAGUUCUACAGUCCGACGAUCAUUAAAAUUAAUGUGCUUUGUUGGGGUUUAAUUUUGGGAUUGGUUUUGGGUUUUGUUUUUAGUUGUUUUAAUGGUAAGAAUUAAGACAUUUGUAGAUUUUAAAGAAAAAUAUGAAAUUGUCAACAGAGGAUUGAGCAUCA
B24: chr9:83661418:83661519:-|3pUTR|ENSG00000135018|msi1|total|mutant (ssRNA)
RNA: B21 RNA with U26C, A27C, U83C, A84C, U93C, A94C, U105C, A106C
B25: chr8:25429562:25429664:-|3pUTR|ENSG00000104756|unk|FALSE|unique (ssRNA)
RNA: GGGAGUUCUACAGUCCGACGAUCAGAAAAGCACUCAUUUAAUAGAUGUAGGGAAACUAGAUAUUGCUGCCUUUUGAAUGGGGUAGGGGGGUUUACCUGGUUUUAUGACCAGGCAUAGUAUCUAUUAUAUUUGCUUUUAAAUAGCAACAGAGGAUUGAGCAUCA
B26: chr11:74334375:74334476:-|3pUTR|ENSG00000165434|msi1|FALSE|unique (ssRNA)
RNA: GGGAGUUCUACAGUCCGACGAUCUUUUUGUUUUAUUUUUAAAAUGUGUAAAACAUCUUUUGUUUUAUAUGCUUUUAAGAAUGUAGAUUGUAAUUUAGGAAAUGGCAUAUAUUCUGCAAAGUGGUAUAAUGUUGUAUAUAUGAACAACAGAGGAUUGAGCAUCA

For this experiment, the target named is MSI1 full-length (mouse, UniProt Q61474 1-362). Kind of experiment: nsRBNS (natural sequence RNA bind-n-seq); RBNS binding buffer (assumed for nsRBNS): 25 mM Tris pH 7.5, 150 mM KCl, 3 mM MgCl2, 0.01% Triton X-100, 500 ug/ml BSA, 20 U/ml SUPERase-In, 4 C; UNK is unkempt and MSI1 is Musashi-1; names of the RNAs are library labels; protein concentration not given here; high values mean tight binding.
Sequence of MSI1 full-length (Q61474 whole entry): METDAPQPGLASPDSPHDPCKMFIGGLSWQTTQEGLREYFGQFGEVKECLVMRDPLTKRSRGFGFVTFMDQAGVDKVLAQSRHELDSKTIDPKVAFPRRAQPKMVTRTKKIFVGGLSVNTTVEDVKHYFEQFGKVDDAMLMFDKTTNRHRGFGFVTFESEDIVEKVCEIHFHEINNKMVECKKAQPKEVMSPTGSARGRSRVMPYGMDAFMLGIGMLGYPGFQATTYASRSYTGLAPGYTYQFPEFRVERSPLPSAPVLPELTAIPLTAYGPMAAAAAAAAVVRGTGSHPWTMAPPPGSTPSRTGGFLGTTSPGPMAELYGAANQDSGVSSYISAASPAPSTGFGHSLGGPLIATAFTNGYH
Molecule B1 came in with a binding signal of 0.607 enrichment R.
To B2 belongs 0.365 enrichment R; to B3, 0.651 enrichment R.
With B4 the figure was 0.407 enrichment R; with B5, 7.22 enrichment R.
With B6 the figure was 2.06 enrichment R; with B7, 3.05 enrichment R; with B8, 5.53 enrichment R.
Molecule B9 showed a binding signal of 18.6 enrichment R.
B10 registered a binding signal of 0.654 enrichment R.
Regarding B11, the binding signal was found to be 23.6 enrichment R.
B12 came in with a binding signal of 28.4 enrichment R.
In the case of B13, the binding signal is 0.484 enrichment R.
With B14 the figure was 2.65 enrichment R; with B15, 9.31 enrichment R; with B16, 0.593 enrichment R.
With B17 the figure was 0.562 enrichment R; with B18, 0.62 enrichment R; with B19, 0.771 enrichment R.
B20 yielded a binding signal of 0.992 enrichment R.
B21 showed a binding signal of 26.4 enrichment R.
On to B22, for which the binding signal amounted to 2.88 enrichment R.
To B23 belongs 21.9 enrichment R.
For B24, the binding signal came out at 0.203 enrichment R.
With B25 the figure was 2.16 enrichment R; with B26, 3.15 enrichment R.
